Sampled rows, rich in hits. Any-hit rate of the full collection: about 3.2%.
PG9 Ab binder – PG9 antibody binding by small molecule; TR-FRET gp120-PG9 antibody binding; 360,000 compounds, 0.43% hits; AID 624416; inhibition, % at 6.7 µM; in the data active = inhibition above about 8.5%
MsrA inh – inhibitors of bovine MsrA; purified bovine MsrA, absorbance read-out; inhibition, % at 15.5 µM; 360,000 compounds, 0.75% hits; AID 651718; in the data active = inhibition above about 4.5%
HGIII-sPLA2 inh – Blocks human group III sPLA2 activity. Q9NZ20. QFRET BODIPY PC-A2 liposome hydrolysis, fluorescence. inhibition, % at 12.2 µM. 370,000 compounds, 0.56% hits;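 active = inhibition above mean plus 3 SD of compounds lying within the high and low control bounds, cut at about 19% in these data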
Target sequence (Q9NZ20 whole entry, looked up): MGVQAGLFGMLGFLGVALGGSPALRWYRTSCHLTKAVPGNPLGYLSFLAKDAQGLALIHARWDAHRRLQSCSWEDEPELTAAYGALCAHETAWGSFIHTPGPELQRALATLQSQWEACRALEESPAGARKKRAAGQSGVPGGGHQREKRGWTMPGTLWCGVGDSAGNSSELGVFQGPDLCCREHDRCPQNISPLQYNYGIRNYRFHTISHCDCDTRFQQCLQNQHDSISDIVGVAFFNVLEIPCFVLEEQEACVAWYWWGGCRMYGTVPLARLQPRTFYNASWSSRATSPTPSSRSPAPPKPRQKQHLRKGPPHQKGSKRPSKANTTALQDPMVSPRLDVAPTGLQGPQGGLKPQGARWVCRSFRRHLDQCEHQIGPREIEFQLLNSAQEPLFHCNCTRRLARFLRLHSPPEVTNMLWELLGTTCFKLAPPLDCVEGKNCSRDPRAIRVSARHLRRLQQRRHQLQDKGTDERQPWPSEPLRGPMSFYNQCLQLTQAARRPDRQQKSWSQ
bovine MsrA act – bovine methionine sulfoxide reductase A activation; purified bovine MsrA, absorbance read-out; activation, % at 10.6 µM; 360,000 compounds, 0.3% hits; AID 602163; in the data active = activation above about 7.5%
rCAG RNA binder – binds r(CAG) RNA repeats. 370,000 compounds, 1.3% hits. inhibition, % at 3 µM. r(CAG) RNA repeat, TO-PRO-1 dye displacement fluorescence. AID 651821;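 active = inhibition above the plate cutoff, the mean of all test compounds on that plate plus 3 SD, cut at about 35% in these data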;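 note: higher means more dye released from RNA so lower well fluorescence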
rCAG binder conf – r(CAG) RNA repeat binding, confirmation; shares compounds with rCAG RNA binder; TO-PRO-1 dye displacement fluorescence; inhibition, % at 3 µM; 4,300 compounds, 70% hits;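 active = inhibition above a per-plate cutoff, the mean inhibition of sample wells plus 3 SD, cut at about 35% in these data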;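 note: loss of TO-PRO-1 fluorescence as compound displaces dye from 1x1 AA loop RNA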
DNA CAG counter – disrupts DNA CAG TO-PRO-1 complex, flagging rCAG hits; shares compounds with rCAG RNA binder; d(CAG) DNA oligo TO-PRO-1 dye displacement, fluorescence; inhibition, % at 3 µM; 4,300 compounds, 94% hits;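 active = inhibition above its plate's cutoff, the mean test-well inhibition plus 3 SD, cut at about 4.8% in these data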;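 note: hits displace the dye from DNA and so lower well fluorescence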
DNA CAG DR – DNA CAG dye complex inhibition, dose response counter-screen | AID 686960 | IC50, µM | 250 compounds, 20% hits | shares compounds with rCAG RNA binder | DNA CAG/GTC duplex TO-PRO-1 dye displacement fluorescence; in the data active = IC50 below about 10 µM
Numbers stand for hits; . = inactive; / = no result given.

SMILES | PG9 Ab binder | MsrA inh | HGIII-sPLA2 inh | bovine MsrA act | rCAG RNA binder | rCAG binder conf | DNA CAG counter | others
Cc1cc(C)c(Nc2cc(S(=O)(=O)O)c(N)c3c2C(=O)c2ccccc2C3=O)c(C)c1 | . | . | . | . | 93.8 | 93.4 | 79.4
CC(C)Oc1cccc(-c2csc(N3CCC(C(N)=O)CC3)n2)c1 | / | / | . | / | / | / | /
CC(=O)NS(=O)(=O)c1ccc(N=c2ssc3c2-c2cc(C)ccc2NC3(C)C)cc1 | . | . | . | . | 48 | 45 | 16
CCCS(=O)(=O)Nc1c(C(=O)O)[nH]c2ccc(OC)cc12 | . | . | . | . | . | / | /
O=C(COc1ccc2c(c1)oc(=O)c1ccccc12)N[C@@H](Cc1c[nH]c2ccccc12)C(=O)O | . | . | . | . | 51.4 | 54.0 | 18.3
CC(=O)c1ccc(NS(=O)(=O)c2ccc([N+](=O)[O-])cc2)cc1 | . | . | . | . | . | / | /
COc1ccc2c(c1)CN1C(=O)N(C3CCCC3)S(=O)(=O)CC21 (stereo not given) | / | / | . | / | . | / | /
CCn1c(SCC(=O)Nc2cccc3ccccc23)nnc1-c1cccs1 | / | / | . | / | . | / | /
COC(=O)c1ccc(CN(c2ccc(C(=O)O)c(O)c2)S(=O)(=O)c2ccc(Cl)c([N+](=O)[O-])c2)cc1 | . | . | . | . | 43 | 52 | 18
C=CCN1C(=O)[C@@H](CC(=O)NCCCN2CCCC2=O)[C@]2(C(=O)OC)CCCCC=C12 | / | / | . | / | . | / | /
CC(C)NC(=O)/C(=C\c1cccc([N+](=O)[O-])c1)NC(=O)c1ccccc1 | . | . | . | . | . | / | /
CC[C@@H](C)[C@H](NC(=O)Cc1c(C)c2cc3c(C)c(C)oc3c(C)c2oc1=O)C(=O)O | . | . | . | . | 37 | . | 7.1
CC(C)[C@H](Nc1nc(-c2ccccc2)nc2c1oc1ccccc12)C(=O)O | . | . | . | . | 58 | 42 | 11
CC(NC(=O)CN1c2cccc3cccc(c23)S1(=O)=O)c1ccc(S(N)(=O)=O)cc1 (stereo not given) | . | . | . | . | 40.4 | . | 10.3
Cc1ccc(C(=O)O)cc1-c1ccc(/C=C2/NC(=O)N(c3ccccc3)C2=O)o1 | . | . | . | . | 62 | 60 | 22
Cc1ccc(-c2csc(NC(=O)c3ccno3)n2)cc1 | . | . | . | . | 45 | 49 | 22
CC1(C(=O)NS(=O)(=O)c2ccc(F)cc2F)CCN1C(=O)c1ccccc1CCc1ccccc1 (stereo not given) | . | . | . | . | 50.8 | 42.5 | 10.2
CC(Nc1cc(N2CCNCC2)ccc1[N+](=O)[O-])c1ccccc1 (stereo not given) | . | . | . | . | . | / | /
COc1ccc(CN(C)S(=O)(=O)c2nnc(NC(=O)c3cccc(F)c3)s2)cc1 | . | . | . | . | 41 | 64 | 25
N=C1C(c2nc3ccccc3[nH]2)=C(O)CN1c1ccc(CC(=O)O)cc1 | . | . | . | . | . | / | /
CCn1c(=O)n(CC(=O)N2CCCC2)c(=O)c2ccccc21 | / | / | . | / | . | / | /
O=C(C1=C(O)C(=O)N(CCN2CCOCC2)C1c1ccc(Br)cc1)c1cc2ccccc2o1 (stereo not given) | . | . | . | . | . | / | /
O=C(O)/C=C\c1cn(-c2ccccc2)nc1-c1cc2ccccc2o1 | . | . | . | . | 72 | 62 | 22
O=C(NCCc1ccccc1)/C(=C\c1ccc([N+](=O)[O-])cc1)NC(=O)c1ccc(Br)cc1 | . | . | . | . | . | / | /
COc1ccccc1-n1c(C)cc(/C=C2/C(=N)N3C(=NC2=O)SN=C3S(C)(=O)=O)c1C | . | . | . | . | 80 | 77 | 42
COc1ccc2ccccc2c1/C=N/Nc1ccc(Cl)c(C(=O)O)c1 | . | . | . | . | . | / | /
COC(=O)CSc1n[nH]c(=S)s1 | . | . | . | . | . | / | /
CCC(C)[C@H](Nc1nc(-c2ccccc2)nc2c1oc1ccccc12)C(=O)O (stereo not given in full) | . | . | . | . | 74 | 70 | 32 | DNA CAG DR=.
CC(C)(C)c1cc(NC(=O)COC(=O)c2ccccc2)n(-c2ccccc2)n1 | . | . | . | . | . | / | /
